Bioassay records deposited in PubChem BioAssay by National Center for Advancing Translational Sciences (NCATS).
Compounds with a hit are over-represented: about 7.4% of the library has one in this group of screens.
Luciferase inh: inhibitors of firefly (Photinus pyralis) luciferase; P08659; purified P. pyralis luciferase, luminescence, biochemical; Potency, µM (highest dose often 115 µM), usual class: inhibitors; 76,000 compounds, 2.5% hits; AID 1347043; note: nearly all actives have a fitted effect of over 65% in size
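Purified P. pyralis luciferase (10nM final) in 50mM Tris acetate pH 7.5, 10mM Mg acetate, 0.01% Tween-20, 0.05% BSA with 10uM D-luciferin and 10uM ATP. Compounds titrated qHTS. Luminescence imaged on CCD.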
NIH3T3 tox: cytotoxic compounds in NIH 3T3 cells; NIH 3T3 viability, CellTiter-Glo ATP luminescence, 48-72 h; Potency, µM (highest dose often 96.7 µM), usual class: inhibitors; 94,000 compounds, 4.3% hits; AID 1345082; note: nearly all actives have a fitted effect of over 55% in size
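Luminescent ATP readout (CellTiter-Glo, 10 min RT) after 48 or 72 hr compound exposure of NIH 3T3 cells seeded at 400 cells/well in 1536-well format; quantitative HTS.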
SNCA expr inhib: inhibitors of alpha-synuclein (SNCA) gene expression; HEK-293 SNCA-luciferase knock-in, luminescence, 24 h; Potency, µM (highest dose often 57.2 µM), most hits filed as inhibitors; 140,000 compounds, 0.17% hits; note: nearly all actives have a fitted effect of over 45% in size
HEK cytotox: kills HEK 293 cells; HEK 293 viability, ATP luminescence (CellTiter-Glo), 48-72 h; Potency, µM (top dose mostly 115 µM), actives largely listed as inhibitors; 94,000 compounds, 6.6% hits; AID 1345083; note: nearly all actives have a fitted effect of over 60% in size
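Luminescence from cellular ATP, measured with CellTiter-Glo, indicates HEK 293 viability. Cells plated at 250 cells/well are treated with compound for 48 or 72 hr at 37 degree Celsius before reagent addition.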
HEK293 viab: counter-screen for SNCA expression inhibitors: cell viability | HEK-293-SNCA-luc viability, GF-AFC fluorescence, 24 h | 150,000 compounds, 0.12% hits | Potency, µM (highest dose often 57.1 µM), hits mostly cytotoxic; note: nearly all actives have a fitted effect of over 30% in size
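Cytotoxicity counterscreen: after 24 h compound treatment of genome-edited SNCA-luciferase HEK-293 cells, live-cell protease substrate GF-AFC read by fluorescence after 30 min; activity scaled between DMSO (0%) and medium-only (-100%), curves Hill-fitted.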
NPR1 antag: antagonists of human natriuretic peptide receptor Npr1. 76,000 compounds, 1.6% hits. HEK293 hNpr1 GloSensor cGMP, ANP-stimulated luminescence. P16066. Potency, µM (doses to about 46.3 µM), actives largely listed as inhibitors; calls by dose curve; note: nearly all actives have a fitted effect of over 60% in size
Target sequence (P16066 whole entry, looked up): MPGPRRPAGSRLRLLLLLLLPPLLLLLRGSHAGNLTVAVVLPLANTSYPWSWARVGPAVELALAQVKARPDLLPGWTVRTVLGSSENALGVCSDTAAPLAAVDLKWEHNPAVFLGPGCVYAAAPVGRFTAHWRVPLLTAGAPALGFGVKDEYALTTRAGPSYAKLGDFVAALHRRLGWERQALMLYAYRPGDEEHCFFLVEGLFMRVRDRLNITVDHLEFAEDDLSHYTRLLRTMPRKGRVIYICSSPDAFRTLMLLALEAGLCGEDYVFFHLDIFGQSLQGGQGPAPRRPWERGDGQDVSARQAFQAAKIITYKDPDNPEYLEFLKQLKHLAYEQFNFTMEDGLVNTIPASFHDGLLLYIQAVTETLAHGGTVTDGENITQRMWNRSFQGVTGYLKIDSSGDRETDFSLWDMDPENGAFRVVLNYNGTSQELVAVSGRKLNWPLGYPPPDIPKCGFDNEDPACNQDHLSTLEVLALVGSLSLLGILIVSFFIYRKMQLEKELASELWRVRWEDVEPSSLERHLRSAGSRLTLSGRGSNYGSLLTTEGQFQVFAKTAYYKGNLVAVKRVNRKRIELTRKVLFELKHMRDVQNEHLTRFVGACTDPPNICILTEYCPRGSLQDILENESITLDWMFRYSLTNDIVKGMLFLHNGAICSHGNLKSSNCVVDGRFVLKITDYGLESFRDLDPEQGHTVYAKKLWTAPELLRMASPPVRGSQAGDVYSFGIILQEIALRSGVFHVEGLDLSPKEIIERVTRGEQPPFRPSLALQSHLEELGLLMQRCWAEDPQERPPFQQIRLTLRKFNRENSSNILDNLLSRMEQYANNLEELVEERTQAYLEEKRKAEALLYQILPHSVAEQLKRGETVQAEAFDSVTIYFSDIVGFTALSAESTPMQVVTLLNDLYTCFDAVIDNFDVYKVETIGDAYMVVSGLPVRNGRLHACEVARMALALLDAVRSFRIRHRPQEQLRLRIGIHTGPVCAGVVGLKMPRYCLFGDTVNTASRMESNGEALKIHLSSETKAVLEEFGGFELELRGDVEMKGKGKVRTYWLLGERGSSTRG
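Compound pre-incubated 30 min at room temperature on GloSensor-loaded HEK293 cells stably carrying hNpr1 and the pGS-40F cGMP biosensor. Stimulation uses hNppA at 0.1 nM final; luminescence is taken at baseline and 20 min post-agonist.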
Each line names hits and unclear results; the compound was inactive in the other large screens; ! = a repeat was not active. Unless noted, calls come from the whole dose curve; as a rule, active = well fitted curve in the direction sought with a large enough effect; inconclusive = small, poorly fitted or top-dose-only effect, or another doubt; inactive = no such curve, though single readings can be large; an effect the other way counts as inactive or inconclusive.

O=C(Nc1ccc(F)cc1F)N1CCCC(Cn2c(C3CC3)nc3cccnc32)C1 (stereo not given)	none
c1cnn(-c2ccc(-c3nc(C4CCOC4)no3)cc2)c1 (stereo not given)	Luciferase inh 15.8µM, HEK cytotox inconclusive, HEK293 viab inconclusive, NPR1 antag inconclusive
O=C(c1ccccc1)N1CCC2(CC1)C(=NC1CCCCC1)NC(=O)N2c1cc(F)cc(F)c1	NIH3T3 tox 32µM (no result: Luciferase inh, NPR1 antag)
Cc1nc(C)c(C(=O)N2CC(Oc3ccccc3-c3nc(C4CC4)no3)C2)s1	NIH3T3 tox inconclusive, HEK cytotox 89µM
O=S(=O)(NCCc1noc(-c2ccccc2)n1)c1ccc(Cl)cc1	NIH3T3 tox 28µM, SNCA expr inhib inconclusive, HEK cytotox 40µM, NPR1 antag inconclusive
CCC1Oc2ccc(NS(=O)(=O)c3ccc(Cl)cc3)cc2CN(Cc2ccc(F)cc2)C1=O (stereo not given)	NIH3T3 tox 14.1µM, HEK cytotox inconclusive
O=C(Cc1cccnc1)N[C@H]1CCOC[C@H]1C1CCOCC1	none
COc1cccc(Nc2ccc3nnc(-c4cc(OC)ccn4)n3n2)c1	Luciferase inh inconclusive, NIH3T3 tox inconclusive, HEK cytotox inconclusive, NPR1 antag inconclusive
O=C1CC(c2ccccc2)N(Cc2ccncc2)CCCN(S(=O)(=O)c2cccnc2)CCN1 (stereo not given)	none
O=C(NCc1ccccc1F)C1c2ccccc2C(=O)N(Cc2ccccc2)C12CCCC2 (stereo not given)	NIH3T3 tox inconclusive, HEK cytotox inconclusive
CN(Cc1ccccc1)Cc1cc(C[C@H]2CNCC[C@H]2CC(=O)N2CCOCC2)no1	none
O=C(NC1CC1)c1ccc2nc(-c3ccncc3)oc2c1	NIH3T3 tox inconclusive, HEK cytotox inconclusive (no result: Luciferase inh, NPR1 antag)
NC(=O)C1CCCc2c1[nH]c1ccc(Cl)cc21 (stereo not given)	SNCA expr inhib 8.6µM, HEK293 viab inconclusive (no result: Luciferase inh, NIH3T3 tox, HEK cytotox, NPR1 antag)
O=C1CCC(C(=O)NC(CCn2cncn2)c2ccccc2)=NN1 (stereo not given)	none
CC1=C[C@@H](CN2CCN(C)CC2)[C@H](C(C)C)C[C@H]1Cc1nnc(-c2ccc(N(C)C)cc2)o1	NIH3T3 tox 39.8µM, HEK cytotox 22.4µM, HEK293 viab inconclusive
Cc1cccc(CN2CCCC3(CCN(c4cc(C)c5ccccc5n4)C3)C2=O)c1 (stereo not given)	NIH3T3 tox inconclusive, HEK cytotox 35.5µM
COCCC1(CO)CCCN(Cc2ccc(C#N)cc2)C1 (stereo not given)	none
CN(Cc1cc(C[C@H]2CNCC[C@H]2CC(=O)N2CCN(c3ccccc3)CC2)no1)c1ccccc1	NIH3T3 tox 20µM, SNCA expr inhib inconclusive, HEK cytotox inconclusive, HEK293 viab inconclusive
O=C(NC1CCN(c2ccnc3ccnn23)CC1)c1ccc(C(F)(F)F)cc1	NIH3T3 tox inconclusive, HEK cytotox inconclusive (no result: Luciferase inh, NPR1 antag)
O=C(c1cccs1)N1CCC[C@H]1c1nc(-c2ccccc2)no1	HEK cytotox inconclusive
O[C@@H]1CN(Cc2ccc(-n3cccn3)cc2)CC[C@H]1c1ccc(F)cc1	HEK cytotox 40µM, NPR1 antag inconclusive
CCOc1cccc(CN2CCCC23Cc2ccccc2CNC3=O)c1 (stereo not given)	NIH3T3 tox inconclusive, HEK cytotox 79.4µM! (no result: Luciferase inh, NPR1 antag)
O=C1[C@@H]2C[C@@H](CN2Cc2ccccn2)Oc2ccccc2N1Cc1ccccc1	NIH3T3 tox inconclusive, HEK cytotox inconclusive, NPR1 antag inconclusive
CC(=O)N1CCC(Cc2ccc(C(=O)Nc3ccc(C)cc3)cc2)CC1	Luciferase inh inconclusive, NIH3T3 tox inconclusive, HEK cytotox inconclusive, NPR1 antag 10µM
Cc1cc(Cl)ccc1S(=O)(=O)N1CCCC(Cn2c(C)nc3cccnc32)C1 (stereo not given)	NIH3T3 tox 11µM, SNCA expr inhib inconclusive, HEK cytotox 20µM, NPR1 antag inconclusive
COc1ccc(Cc2nnc3ccc(C(=O)N4CCN(Cc5ccccc5)CC4)cn23)cc1	NIH3T3 tox inconclusive, HEK cytotox inconclusive (no result: Luciferase inh, NPR1 antag)
CN1CCCN(C(=O)Cc2cccs2)c2ccccc21	NIH3T3 tox inconclusive
Cn1ccnc1-c1ccc(N2CCC(CO)(CCOc3ccccc3)CC2)nn1	Luciferase inh 40µM, NIH3T3 tox inconclusive, HEK cytotox inconclusive
COc1ccc(-c2c(C(=O)NCCCc3ccccc3)nc3sccn23)cc1	NIH3T3 tox 35µM, HEK cytotox inconclusive (no result: Luciferase inh, NPR1 antag)
Cc1nc(-c2ccccc2)n(CC(=O)Nc2ccc(F)c(Cl)c2)c(=O)c1CCO	NIH3T3 tox inconclusive, HEK cytotox 40µM
COc1cccc(CCC(=O)NCCC2CCN(C(=O)Nc3cccc(F)c3)CC2)c1	none
O=C1NC(=NC2CCCC2)C2(CCN(Cc3cccnc3)C2)N1c1cc(F)cc(F)c1 (stereo not given)	NIH3T3 tox 31.6µM (no result: Luciferase inh, NPR1 antag)
CC1=C[C@@H](CN2CCN(CCO)CC2)[C@H](C(C)C)C[C@H]1Cc1nnc(-c2ccncc2)o1	NIH3T3 tox inconclusive, HEK cytotox 44.7µM
